PubChem BioAssay (NCATS)
Records with an inconclusive call do not appear. A call without a number means that no potency is given here. Values without a mark were called inactive. Calls of active or inactive are those of the source. Calls follow the shape of the dose curve; as a rule, active = well fitted cell-killing curve with a large enough effect; inconclusive = small, poorly fitted or top-dose-only effect, or effect the other way; inactive = no such curve, though single readings can be large or run the other way.

Columns and labels:
[1] = Viability qHTS for spleen associated tyrosine kinase inhibitor (SYKi) naive MV4-11 cells (AID 1963823); settings: MV4-11 AML viability, CellTiter-Glo luminescence, 72 h; series mostly up to 45 µM; also: nearly all actives have a fitted effect of over 40% in size
Summary of the method: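 In this viability screen, compounds acted on SYK inhibitor naive MV4-11 cells for three days (72 hr, 37 C). Remaining viable cells were measured by CellTiter-Glo luminescence following a 10 min room-temperature development.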

[2] = Viability qHTS for spleen associated tyrosine kinase inhibitor (SYKi) drug resistant MV4-11 cells (AID 1963824); settings: SYKi-resistant MV4-11 viability, CellTiter-Glo, 72 h; series mostly up to 45 µM; also: nearly all actives have a fitted effect of over 35% in size
Summary of the method: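 CellTiter-Glo luminescence, read 10 min after reagent addition, reports viability after a 72 hr compound exposure. Cells are an MV4-11 line made resistant to SYK inhibition, seeded at 500 per well onto compound-containing plates.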
Potency is read from the fitted curve at half-maximal effect.

| Compound | Potency [1] | Potency [2] | viability (% of control) [1] | viability, % of control [2] |
| --- | --- | --- | --- | --- |
| COC(=O)C1=CO[C@@H](O[C@@H]2O[C@H](CO[C@@H]3O[C@H](COC(=O)/C=C/c4ccc(O)cc4)[C@@H](O)[C@H](O)[C@H]3O)[C@@H](O)[C@H](O)[C@H]2O)[C@@H]2C(CO)=CC[C@H]12 | inactive | inactive |  |  |
| C=C1C(=O)OC2C(OC(=O)C=C(C)C)C(C)=C3C(=O)C=C(C)C3C(O)C12 (centres undefined) | 2020 nM (active) | 1610 nM (active) |  |  |
| COC(=O)C1=CO[C@@H](O[C@@H]2O[C@H](CO)[C@@H](O)[C@H](O)[C@H]2O)[C@H]2[C@@H]1[C@H](O)[C@H](O)[C@]2(C)O | inactive | inactive |  |  |
| CC(=O)O[C@H]1[C@H](O[C@H]2[C@@H]3C=CO[C@@H](O[C@@H]4O[C@H](CO)[C@@H](O)[C@H](O)[C@H]4O)[C@@H]3[C@@]3(CO)O[C@@H]23)O[C@@H](C)[C@H](OC(=O)/C=C/c2ccccc2)[C@H]1OC(=O)/C=C/c1ccccc1 |  |  | 88.5% [at 9.25 µM] | 83.3% [at 9.25 µM] |
| CCN1CCN(Cc2ccc(-c3cc4c(NC(C)c5ccccc5)ncnc4[nH]3)cc2)CC1 (centres undefined) | 920 nM (active) | 1300 nM (active) |  |  |
| CC/C(=C(\c1ccc(O)cc1)c1ccc(OCCNC)cc1)c1ccccc1 | inactive | inactive |  |  |
| COC(=O)C1=COC(O[C@@H]2O[C@H](CO)[C@@H](O)[C@H](O)[C@H]2O)/C(=C\COC(=O)c2ccc(OC3OC(CO)C(O)C(O)C3O)c(OC)c2)C1CC(=O)OCCc1ccc(O)cc1 (some centres undefined) |  |  | 83.5% [at 9.25 µM] | 105% [at 9.25 µM] |
| CC1(C)CC[C@]2(C(=O)O[C@@H]3O[C@H](CO)[C@@H](O)[C@H](O)[C@H]3O)CC[C@]3(C)C(=CCC4[C@@]5(C)C[C@@H](O)[C@H](O)[C@](C)(C(=O)O)C5CC[C@]43C)C2C1O (some centres undefined) | inactive | inactive |  |  |
| O=C1NC2CCCCN2C12CCN(CCCN1c3ccccc3CCc3ccc(Cl)cc31)CC2 (centres undefined) | 10300 nM (active) | 4610 nM (active) |  |  |
| OCc1ccc(O[C@@H]2O[C@H](CO)[C@@H](O)[C@H](O)[C@H]2O)cc1 | inactive | inactive |  |  |
| CCOC(=O)c1ccc(N(C)c2csc(-c3ccccc3)n2)cc1 | inactive | inactive |  |  |
| C[C@@H]1O[C@@H](OC[C@H]2O[C@@H](Oc3cc(O)cc4c3C(=O)C(O)(Cc3ccc(O)cc3)O4)[C@H](O)[C@@H](O)[C@@H]2O)[C@H](O)[C@H](O)[C@H]1O (some centres undefined) | inactive | inactive |  |  |
| CC1=C2C(=O)C=C(CO[C@@H]3O[C@H](CO)[C@@H](O)[C@H](O)[C@H]3O)[C@@H]2[C@H]2OC(=O)[C@H](C)[C@@H]2CC1 | inactive | inactive |  |  |
| CCOC(=O)c1cnc2ccc(-c3cncc(NS(=O)(=O)c4ccccc4)c3)cn12 | 326 nM (active) | 231 nM (active) |  |  |
| C=C1CCC2C(C)(C(=O)OC)CCCC2(C)C1CCC(C)CC(=O)O (centres undefined) | inactive | inactive |  |  |
| O=C(O)c1cccc(C(=O)CCC2OC(n3cnc4c(=O)[nH]cnc43)C(O)C2O)c1 (centres undefined) | inactive | inactive |  |  |
| CC(C)(OC1OC(CO)C(O)C(O)C1O)C1CCC(O)(CO)C2CC(O)C(C)(O)C2C1 (centres undefined) | inactive | inactive |  |  |
| OC[C@H]1O[C@@H](OC[C@H]2O[C@@H](OC/C=C/c3ccccc3)[C@H](O)[C@@H](O)[C@@H]2O)[C@@H](O)[C@@H]1O | inactive | inactive |  |  |
| Nc1ncnc2c1ncn2CCNCCCCCO | inactive | inactive |  |  |
| CC(C)CCNC(=O)c1ccc2c(c1)nc(Nc1n[nH]c3ccc(-c4ccccc4OC(F)(F)F)cc13)n2C1CCC(O)CC1 (centres undefined) | 16400 nM (active) | 16400 nM (active) |  |  |
| C[C@@H]1O[C@@H](O[C@H]2[C@H](O)[C@@H](O)[C@H](OC3CCC4(C)C5CCC(C)(C(CO)OC6OC(CO)C(O)C(O)C6O)CC5=CCC4C3(C)C)O[C@@H]2CO)[C@H](O)[C@H](O)[C@H]1O (some centres undefined) | inactive | inactive |  |  |
| CC1(C)CC[C@]2(C(=O)O[C@@H]3O[C@H](CO)[C@@H](O)[C@H](O)[C@H]3O)CC[C@]3(C)C(=CCC4[C@@]5(C)CC[C@H](O[C@@H]6O[C@H](C(=O)O)[C@@H](O)[C@H](O[C@@H]7O[C@H](CO)[C@H](O)[C@H](O)[C@H]7O)[C@H]6O)C(C)(C)C5CC[C@]43C)C2C1 (some centres undefined) |  |  | 81.1% [at 9.25 µM] | 106% [at 9.25 µM] |
